Laboratory results taken from PubChem BioAssay AID1497 (Sanford-Burnham Center for Chemical Genomics, 2009).
Screen size: about 93,000 compounds; about 500 (0.54%) were called active. The entries come from a sample that favours actives as a whole. Values without a mark were called inactive.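 The calls were made as follows: active = primary inhibition of 50% or more at 10 µM, then 40% or more on retest; inactive = the rest.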

Each compound was assayed against Integrin beta-2 (Homo sapiens) + Integrin alpha-M (Homo sapiens) (UniProt P05107+P11215) (assay: antagonists of integrin CD11b/CD18-fibrinogen binding – K562 cells, luminescence, primary screen (AID 1497)). Conditions: K562 CD11b/CD18 adhesion to fibrinogen, ATPlite luminescence; at 10 µM; active compounds read high; Mn2+ added to activate the integrin.
Integrin beta-2 (Homo sapiens) + Integrin alpha-M (Homo sapiens), sequence (P05107 whole entry, looked up, other chains not shown): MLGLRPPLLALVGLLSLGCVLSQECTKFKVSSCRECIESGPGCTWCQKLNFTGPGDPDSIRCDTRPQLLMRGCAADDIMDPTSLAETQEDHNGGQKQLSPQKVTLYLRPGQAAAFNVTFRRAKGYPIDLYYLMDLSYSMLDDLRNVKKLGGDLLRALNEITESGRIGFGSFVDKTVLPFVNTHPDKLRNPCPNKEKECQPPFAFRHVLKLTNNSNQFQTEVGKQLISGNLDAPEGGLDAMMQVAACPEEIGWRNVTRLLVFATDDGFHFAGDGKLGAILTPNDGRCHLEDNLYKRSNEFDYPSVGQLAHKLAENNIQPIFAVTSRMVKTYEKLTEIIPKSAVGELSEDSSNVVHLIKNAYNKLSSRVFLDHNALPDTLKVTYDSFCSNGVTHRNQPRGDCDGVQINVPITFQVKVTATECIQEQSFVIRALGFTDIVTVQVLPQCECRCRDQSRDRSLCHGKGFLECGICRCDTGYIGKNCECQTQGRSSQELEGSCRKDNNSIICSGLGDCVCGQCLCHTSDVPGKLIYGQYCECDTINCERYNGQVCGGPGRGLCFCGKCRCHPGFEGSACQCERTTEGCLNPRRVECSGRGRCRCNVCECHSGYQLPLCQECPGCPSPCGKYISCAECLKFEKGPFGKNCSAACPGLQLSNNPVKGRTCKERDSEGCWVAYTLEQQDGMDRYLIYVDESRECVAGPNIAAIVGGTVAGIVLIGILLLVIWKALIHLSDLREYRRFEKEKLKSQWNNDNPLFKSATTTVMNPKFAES

SMILES | inhibition
C=CCn1c(SCC(N)=O)nnc1-c1cc2c(s1)CCC(CC)C2 (stereo not given) | 18.8%
CCOC(=O)CSC1=C(C#N)C(c2sccc2C)CC(=O)N1 (stereo not given) | 56.1% (active)
O=C(Nc1nnc(C2COc3ccccc3O2)o1)c1ccc(F)cc1 (stereo not given) | -27.3%
O=C(COC(=O)c1ccc(Cl)nc1)NCc1ccc2c(c1)OCO2 | 4.3%
COC(=O)c1cc(Cl)c(NC(=O)c2ccco2)cc1OC | -6%
Cc1ccc(-n2c(C)cc(C(=O)CSc3nnc4ccccn34)c2C)cc1 | 23.4%
CCn1c2ccccc2c2cc(NC(=O)COC(=O)c3ccccc3Br)ccc21 | 2.2%
COc1ccc(-c2csc(NC(=O)CCCc3cccs3)n2)cc1 | 6.2%
FC(F)Oc1ccccc1NC(=S)Nc1cccc(Cl)c1Cl | 64.3%
CC(C)COP(=O)(c1ccc(N(C)C)cc1)C(Nc1ccccc1)c1cccnc1 (stereo not given) | -5.3%
COc1ccc2nc(SCc3ccccc3)nc(C)c2c1 | 1.5%
COc1ccc(C(=O)Nc2ccccc2C(=O)N/N=C/c2ccc(O)c(OC)c2)cc1 | 106%
CC(C)NC(=S)N1CCN(C(c2ccccc2)c2ccccc2)CC1 | -11.6%
N#C/C(=C(/O)COC(=O)COc1ccc(Cl)cc1)c1nc2ccccc2[nH]1 | 1.5%
COc1ccc(C(=O)Nc2ccccc2C(=O)N/N=C/c2ccccc2OC)cc1 | 65.1% (active)
Cc1c(NS(=O)(=O)c2ccc(NC3CCCC3)c([N+](=O)[O-])c2)c(=O)n(-c2ccccc2)n1C | 1%
Cc1cc(N2CCN(S(=O)(=O)c3ccc(C)c(C)c3)CC2)c2ccccc2n1 | 41.1%
O=[N+]([O-])c1ccc(N2CCN(S(=O)(=O)c3ccccc3)CC2)cc1N1CCc2ccccc2C1 | -22.4%
Cc1cc(C)c(NC(=S)N2CCCC2C(=O)O)c(C)c1 (stereo not given) | -8.3%
Cc1ccc(N/N=C2\COC(C)(C)CC2=O)cc1 | 4.6%
C/C(=N\NC(=O)c1cc2c(s1)CCC(C)C2)c1cccnc1 (stereo not given) | 1.2%
OCC(CO)(CO)NCc1ccc(-c2ccccc2)cc1 | 3.8%
CCOC(=O)c1sc(NC(=O)CSc2ncccn2)c(C#N)c1C | -4.4%

SMILES | inhibition
C/C(=N\NC(=O)CCn1nc(C)cc1C)C(C)(C)C | 1%
O=c1c(Cl)c(NCc2ccc(F)cc2Cl)cnn1C12CC3CC(CC(C3)C1)C2 | -4%
O=C(CSc1ccc(C(F)(F)F)cc1[N+](=O)[O-])NCCOc1ccccc1 | -6%
CCOC(=O)c1cc2ccccc2nc1C | -6.1%
O=C(Nc1ccccc1)c1ccccc1NC(=O)C(F)(F)F | 77.1% (active)
CC(=O)N1CCN(C(=O)c2cccc(S(=O)(=O)Nc3ccc(C)cc3)c2)CC1 | -4.1%
COCCOCCn1cnc2ccccc21 | 2.3%
CC(C)(C)n1nnnc1C(c1ccc(F)cc1)N1CCN(Cc2ccc3c(c2)OCO3)CC1 (stereo not given) | -11.6%
Cc1c(Br)c([N+](=O)[O-])nn1CC(=O)Nc1sc2c(c1C(=O)OC(C)C)CCC(C)C2 (stereo not given) | -9.3%
COc1ccc([N+](=O)[O-])cc1NC(=O)c1ccc(N(Cc2ccccc2C)S(C)(=O)=O)cc1 | 4%
COc1ccc(Br)cc1CN(C)CC(=O)Nc1cc([N+](=O)[O-])ccc1OC | 33.8%
CCCN1CNC(=S)N(CCc2ccccc2)C1 | -28.3%
O=C(COC(=O)Cc1ccc(F)cc1)Nc1cc(S(=O)(=O)N2CCOCC2)ccc1N1CCCC1 | -0.6%
Cc1cc(Br)ccc1SCC(=O)OCC(=O)NCc1ccc2c(c1)OCO2 | 10.7%
COc1ccc(Cn2c(=O)sc3ccccc32)cc1OC | 75.8% (active)
Cc1cc[n+](-c2[nH]c(=O)sc2/C=N/NC(=O)c2ccccc2[O-])cc1C | -4.4%
CC(C)Nc1nnc(SCC(=O)/C=C2\N(C)c3ccccc3C2(C)C)s1 | 21.6%
COc1ccc(/C=C2/C(=O)OCc3cc(OC)c(OC)cc32)c(OC)c1 | 0.8%
CCOc1ccc(NC(=O)COc2ccc(C(=O)NC3CCCc4ccccc43)cc2OC)cc1 (stereo not given) | 1.8%
COc1ccccc1OCCC(=O)OCC(=O)NCc1ccccc1 | 5%
CCCCCCc1cc2cc(-c3nnc(-c4ccccc4)o3)c(=O)oc2cc1O | 94% (active)
COc1ccc(NC(=O)CC2C(=O)OCC3CCCCN32)cc1Cl (stereo not given) | -8.3%
